Only some compounds are listed: those with a hit (about 2.4% of all), similar ones and a draw of the others.
Pol beta inh = DNA polymerase beta (human) inhibition | Pol beta primer extension/strand displacement, fluorescence kinetic | Potency, µM (highest dose often 114 µM), inactives show at the highest dose activity change, negative = inhibition, most hits filed as inhibitors | actives 1.3% (n = 340,000) | AID 485314; further: on the % scale 0 is the no-effect control and ±100 the full control effect
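Human Pol beta at 10 nM; strand-displacement substrate 50 nM final. Compound exposure 15 min at room temperature before start, reaction 10 min at room temperature.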
POLH inh = inhibitors of human DNA polymerase eta; actives 1.2% (n = 390,000); recombinant Pol eta, fluorescent DNA replication assay; Q9Y253; AID 588591; Potency, µM (series often up to 114 µM), for inactives: at the highest dose activity change, negative = inhibition, hits mostly inhibitors; further: on the % scale 0 is the no-effect control and ±100 the full control effect
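Fluorescent replication assay: 50 nM final substrate added after a 15 min room-temperature compound preincubation with 10 nM enzyme. Signal taken at 0 min and again at 10 min.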
POLK inh = DNA polymerase kappa (human) inhibition; purified Pol kappa, fluorescent DNA synthesis assay, 10 min; Potency, µM (doses to about 107 µM), for the others: at the top dose activity, negative = inhibition, actives largely listed as inhibitors; Q9UBT6; AID 588579; actives 0.53% (n = 400,000); further: on the % scale 0 is the no-effect control and ±100 the full control effect
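First, compounds were pin-transferred onto 10 nM Pol kappa. After 15 min at room temperature, substrate was added to 50 nM final. Fluorescence was then measured kinetically at 0 and 10 min.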
WRN inhibitor = inhibitors of human WRN helicase; Potency, µM (doses to about 114 µM), for the others: top-dose activity change, negative = inhibition, actives largely listed as inhibitors; Q14191; actives 0.46% (n = 360,000); WRN helicase unwinding, fluorescent forked duplex, kinetic; further: on the % scale 0 is the no-effect control and ±100 the full control effect; nearly all actives have a fitted effect of over 55% in size
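Primary qHTS, 1536-well format. 20 nM WRN + compound, 15 min RT; start with 100 nM forked fluorophore/quencher duplex, 2 mM ATP (final); kinetic read ex 525/em 598 nm.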
FEN1 inh = human FEN1 inhibition; P39748; Recombinant FEN1 flap cleavage, fluorescence, 15 min; Potency, µM (titrated, usually from 114 µM), without a hit: top-dose activity change, negative = inhibition, usual class: inhibitors; actives 0.35% (n = 390,000); further: on the % scale 0 is the no-effect control and ±100 the full control effect; nearly all actives have a fitted effect of over 65% in size
Target sequence (P39748 whole entry, looked up): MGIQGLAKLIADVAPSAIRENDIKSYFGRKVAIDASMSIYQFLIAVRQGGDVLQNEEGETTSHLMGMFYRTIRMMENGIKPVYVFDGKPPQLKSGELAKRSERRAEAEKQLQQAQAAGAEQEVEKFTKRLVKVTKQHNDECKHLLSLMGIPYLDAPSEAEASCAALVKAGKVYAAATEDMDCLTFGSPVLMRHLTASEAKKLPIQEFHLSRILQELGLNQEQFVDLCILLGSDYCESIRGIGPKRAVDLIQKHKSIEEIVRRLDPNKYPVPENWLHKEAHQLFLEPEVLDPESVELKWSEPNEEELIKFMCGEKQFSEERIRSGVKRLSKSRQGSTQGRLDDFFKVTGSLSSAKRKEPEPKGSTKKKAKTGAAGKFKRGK
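Concentration–response screening of FEN1 (10 nM): 15 min compound preincubation at room temperature, reaction started with 50 nM substrate and read at 0 and 15 min. Corrected, normalized data were fitted by a four-parameter Hill equation.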
Pol iota inh = blocks human DNA polymerase iota activity; Pol iota fluorescent replication assay, 10 min; Potency, µM (titrated, usually from 115 µM), without a hit: top-dose activity, negative = inhibition, most hits filed as inhibitors; actives 1% (n = 390,000); AID 588590
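Fluorescent replication assay read twice, at 0 min and 10 min after adding 50 nM (final) substrate. Enzyme (10 nM) and compounds were first incubated 15 min at room temperature; enzyme-free buffer wells were negative controls.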
The depositor's hits bear a star; ? = inconclusive; . = no result given; ! = not active in a repeat; [ ] = dose if it differs, or a comment. The call rests on the fitted dose curve; in most records, active means well fitted curve in the direction sought with a large enough effect; inconclusive means small, poorly fitted or top-dose-only effect, or another doubt; inactive means no such curve, though single readings can be large; an effect the other way counts as inactive or inconclusive. Potency means the concentration at half of the fitted maximal effect.

SMILES	Pol beta inh	POLH inh	POLK inh	WRN inhibitor	FEN1 inh	Pol iota inh
O=Nc1ccc(NOC(=O)c2ccccc2Br)cc1	79µM*	6%	-14%	10%	-2%	120%
CCC[n+]1c(/C=C/c2c(OC)cc(OC)cc2OC)ccc2ccccc21	.	.	-21%	.	28µM*	?
COc1cc2c(NC3CCN(C)CC3)nc(N3CCCN(C)CC3)nc2cc1OCCCN1CCCCC1	.	.	-27%	.	22µM*	?
O=C1c2c(O)cc(O)cc2O[C@H](c2ccc(O)c(O)c2)[C@H]1O	3.2µM*	4%	?	-8%[11.6 µM]	?	79µM*
Oc1cccc(CN2CCOCC2)c1O	.	2%	28µM*	?	?	20µM*
COc1ccc(NC(=O)CSc2nc(-c3ccco3)nc3cc(=O)[nH]n23)cc1	25µM*	?	?	.	-3%	79µM*
O=C(Nc1ccc(-c2cn3ccccc3n2)cc1)c1cccs1	10µM*	?	?	-10%[11.6 µM]	-24%	?
Nc1cc2c3c(cccc3c1)C(=O)N(CCN1CCCC1)C2=O	25µM*	2%	-40%	7%[11.6 µM]	25µM*	35µM*
CCN=c1scc(C)n1/N=C/c1cc(Br)c(O)c(Br)c1	?	?	-24%	-5%[11.6 µM]	11%	-3%
O=C(NCC1CCN(c2ccc(S(=O)(=O)N3CCOCC3)cc2)CC1)c1cccc(Cl)c1	-17%	-11%	-6%	-8%	-21%	12%
COc1ccc(CC2NCCC3=CC(=O)CCC32)cc1O (configuration not stated)	.	1%	?	.	-2%	56µM*
O=C1C=C(Nc2ccccc2)C(=O)c2ccccc21	45%	-9%	-3%	-6%	-13%	28%
Cc1ccc(NC(=O)c2cc3ccccc3oc2=N)cc1	11%	-5%	9%	-3%	5%	?
CCc1cc2cc(C(=O)Nc3ccccc3F)sc2s1	-13%	3%	-8%	-12%	0%	-25%
COc1ccc2nc(NC(=O)c3nc(SCc4ccccc4F)ncc3Cl)sc2c1	1%	-15%	?	.	16%	8%
CCCCCn1c(-c2ccc(OC)c(OC)c2)nc2ccccc21	-2%	-14%	-4%	.	-2%	16%
CC(C)n1cc(/C=N/NC(=O)COc2cccc3cccnc23)c2ccccc21	?	?	-29%	?	0%	7.9µM*
Cc1cc(C(=O)CSc2nnc(-c3ccncc3)n2-c2ccccc2)c(C)n1C	45µM*	?	-24%	?	1%	18µM*
CC1=NN(c2ccccc2)C(=O)C1	44%	-4%	-8%	9%	?	?
O=C(CSc1nnc(SCc2cccc3ccccc23)s1)N=Nc1c(O)[nH]c2ccccc12	13µM*	.	.	.	.	.
Cc1cccc(NC(=O)CSc2nc3ccc(NC(=O)COc4ccc(Cl)cc4)cc3s2)c1	11%	-6%	-10%	.	2%	26%
Cc1ccc(-c2nc(N/N=C/c3ccncc3)c3ccccc3n2)cc1	?	45µM*	-17%	-29%[57.1 µM]	-1%	?
Cc1oc(-c2ccc(C(=O)NCc3ccccc3F)cc2)nc1COc1ccccc1	17%	-14%	4%	.	-24%	?
O=C(CCc1nc2ccccc2c(=O)[nH]1)N1CCCc2ccccc21	.	50µM*	-14%	-7%[11.6 µM]	-13%	29%
O=C1c2cccnc2C(Nc2cccc(F)c2)N1Cc1ccco1 (configuration not stated)	22%	-5%	-5%	2%	-3%	-28%
SMILES	Pol beta inh	POLH inh	POLK inh	WRN inhibitor	FEN1 inh	Pol iota inh
COC(=O)c1ccc(/C=C/C(=O)OCC(=O)Nc2ncc(Cl)cc2Cl)cc1	.	-9%	7%	1%	-3%	46%
CCOc1ccc(/C=C2\SC(=O)N(c3ccc(O)cc3)C2=O)cc1OC	-19%	-1%	-1%	-4%	11%	1%
COc1ccccc1CNc1ncnc2ccc(-c3cccc(NS(C)(=O)=O)c3)cc12	.	.	-1%[60.1 µM]	.	.	.
COc1ccc2c(c1)Cc1sc(NC(=O)c3cccc(C)c3)nc1-2	22%	.	-28%	.	?	8.9µM*
COc1ccccc1NS(=O)(=O)c1cccc(C(=O)N/N=C/c2ccc(NC(C)=O)cc2)c1	?	-15%	-26%	-10%	-8%	50µM*
C#CCOCCOCCOCCNc1nc(N2CCN(C(=O)CCCCCCCCCCNC(=O)Cn3cc(CCCCCN)nn3)CC2)nc(N2CCN(C(=O)CCCCCCCCCCNC(=O)Cn3cc(CCCCCN)nn3)CC2)n1	.	-18%	-14%	79µM*	89µM*	?
COC(=O)C1=C(C)N(CCc2ccccc2)C(=O)/C1=C\c1ccco1	-15%	-17%	-13%	-4%	-8%	-1%
O=C(CCn1cccc1)NCc1ccc2c(c1)OCO2	50µM*	?	?	-22%[57.1 µM]	-2%	?
CCSc1nnc(NC(=O)CC)s1	18%	-2%	-9%	-3%	16%	-15%
COc1cccc(NC(=O)Cn2nnc(-c3nc(-c4ccccc4)no3)c2N)c1	18µM*	-4%	-11%[60.1 µM]	.	-5%	89µM*
OCc1cc2c(cn1)[nH]c1ccccc12	.	.	7%[19.4 µM]	.	.	.
Cc1c(CC(=O)N[C@@H](C)C(=O)O)c(=O)oc2c(C)c3occ(-c4ccccc4)c3cc12	-29%	4%	?	-23%	-11%	?
CC1CC1C(=O)OCC(=O)Nc1ncc(Cl)cc1Cl (configuration not stated)	.	28µM*	?	?	-13%	14µM*
CCOC(=O)CN(Cc1ccccc1)C(C(=O)NC1CCCCC1)c1ccccc1 (configuration not stated)	3%	-12%	-15%	.	-2%	-6%
CC(C)Cn1c(/C=C/c2ccco2)nc2ccccc21	28µM*	-7%	-14%	3%	-1%	20%
COc1cc(C2OCC3C(c4ccc(OC5OC(CO)C(O)C(O)C5O)c(OC)c4)OCC23)ccc1O (configuration not stated)	?	?	?	0%[11.6 µM]	10%	71µM*
CSc1nc2c(c(=O)n1Cc1ccccc1)SC(C)C2 (configuration not stated)	-26%	-1%	-2%[60.1 µM]	-13%	-12%	-6%
Cc1cnc2c3c(cc(Cl)c2c1)-c1ccccc1S(=O)(=O)N3	.	.	79µM*	.	?	28µM*
C=C1C=C(C(F)F)n2ncc(C(=O)NCc3ccc(OC)cc3)c2N1	.	.	-13%	.	0%	13%
COc1ccc(C(=O)COC(=O)c2cc(C)no2)c(OC)c1	.	?	-41%	-16%	-9%	50µM*
